hNpr1 antagonist = antagonists of human natriuretic peptide receptor Npr1; P16066; HEK293 hNpr1 GloSensor cGMP, ANP-stimulated luminescence; Potency, µM (top dose mostly 46.3 µM), inactives show top-dose activity change, negative = inhibition, usual class: inhibitors; 76,000 compounds, 1.6% hits; calls by dose curve; also: nearly all actives have a fitted effect of over 60% in size
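Compound pre-incubated 30 min at room temperature on GloSensor-loaded HEK293 cells stably carrying hNpr1 and the pGS-40F cGMP biosensor. Stimulation uses hNppA at 0.1 nM final; luminescence is taken at baseline and 20 min post-agonist.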
NIH3T3 tox = NIH 3T3 cell cytotoxicity; NIH 3T3 viability, CellTiter-Glo ATP luminescence, 48-72 h; Potency, µM (top dose mostly 96.7 µM), for the others: top-dose activity change, negative = cytotoxicity, actives largely listed as inhibitors; 94,000 compounds, 4.3% hits; also: nearly all actives have a fitted effect of over 55% in size
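Luminescent ATP readout (CellTiter-Glo, 10 min RT) after 48 or 72 hr compound exposure of NIH 3T3 cells seeded at 400 cells/well in 1536-well format; quantitative HTS.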
FLuc inh = Photinus pyralis luciferase inhibition; P08659; purified P. pyralis luciferase, luminescence, biochemical; Potency, µM (highest dose often 115 µM), hits mostly inhibitors; 76,000 compounds, 2.5% hits; AID 1347043; also: nearly all actives have a fitted effect of over 65% in size
Target sequence (P08659 whole entry, looked up): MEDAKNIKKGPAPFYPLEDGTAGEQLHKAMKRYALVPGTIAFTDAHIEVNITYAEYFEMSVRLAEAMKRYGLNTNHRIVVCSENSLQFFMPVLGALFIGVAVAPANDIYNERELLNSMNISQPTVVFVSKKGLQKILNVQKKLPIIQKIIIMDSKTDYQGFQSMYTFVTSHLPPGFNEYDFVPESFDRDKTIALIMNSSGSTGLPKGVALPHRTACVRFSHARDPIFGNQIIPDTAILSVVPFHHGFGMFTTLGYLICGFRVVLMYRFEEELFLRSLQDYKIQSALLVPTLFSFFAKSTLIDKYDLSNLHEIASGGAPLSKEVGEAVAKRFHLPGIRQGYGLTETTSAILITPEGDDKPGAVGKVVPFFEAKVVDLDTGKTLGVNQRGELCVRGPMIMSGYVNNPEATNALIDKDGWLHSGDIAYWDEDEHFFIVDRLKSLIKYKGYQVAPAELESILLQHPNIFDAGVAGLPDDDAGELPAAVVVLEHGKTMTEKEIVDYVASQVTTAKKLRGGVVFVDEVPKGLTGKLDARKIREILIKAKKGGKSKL
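Purified P. pyralis luciferase (10nM final) in 50mM Tris acetate pH 7.5, 10mM Mg acetate, 0.01% Tween-20, 0.05% BSA with 10uM D-luciferin and 10uM ATP. Compounds titrated qHTS. Luminescence imaged on CCD.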
HEK cytotox = HEK 293 cell cytotoxicity; HEK 293 viability, ATP luminescence (CellTiter-Glo), 48-72 h; Potency, µM (series often up to 115 µM), without a hit: at the top dose activity change, negative = cytotoxicity, most hits filed as inhibitors; 94,000 compounds, 6.6% hits; AID 1345083; also: nearly all actives have a fitted effect of over 60% in size
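Read-out: CellTiter-Glo ATP luminescence. Cells: HEK 293, 250 cells/well. Exposure: 48 or 72 hr, 37 degree Celsius.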
* marks the source's active call; other numbers are inactive results; i = inactive; u = inconclusive; x = no result given; ! = not active in a repeat; [ ] = dose if it differs, or a comment. Compounds with a hit are over-represented: about 11% of the library has one in this group of screens. Unless noted, calls follow the shape of the dose curve; as a rule, active = well fitted curve in the direction sought with a large enough effect; inconclusive = small, poorly fitted or top-dose-only effect, or another doubt; inactive = no such curve, though single readings can be large; an effect the other way counts as inactive or inconclusive. % is scaled to controls: 0 for no effect and ±100 for the full control effect; potency is read from the fitted curve at half-maximal effect.

SMILES | hNpr1 antagonist | NIH3T3 tox | FLuc inh | HEK cytotox
O=c1[nH]c(N2CCOCC2)nc2c1CCN(Cc1ccccc1Br)CC2 | 0.7% | 2.3% | i | -5.3%
CN1C(=O)[C@@H]2C[C@@H](CN2C2CCC2)Oc2ccccc21 | -15.7%[70.6 µM] | 50.1µM* | i | 89.1µM*
COCc1ccc2c(c1)c(OC(C)(C)C(=O)NCc1ccncc1)nn2Cc1ccccc1 | 3.5% | 28.2µM* | i | -27.8%
COc1ccc(NC(=O)N2CCCC(Cn3c(C4CC4)nc4cccnc43)C2)cc1Cl (centres undefined) | -9.8% | u | i | 70.8µM*
O=C(c1ccc2nc[nH]c2c1)N1CCCN(c2cc(-c3ccc(Br)cc3)[nH]n2)CC1 | -16.7% | -25.4% | i | u
COC(=O)CNC(=O)C1CCCN1Cc1cccc(-c2ccc(C)c(Cl)c2)c1 (centres undefined) | x | u | x | 39.8µM*
CC(C)c1ccc(OCC(=O)c2ccc3c(c2)N(CCCC(=O)N2CCOCC2)C(=O)CO3)cc1 | -17.5% | 31.6µM* | u | 31.6µM*
Cc1ccc(-n2c(C3CCN(C(=O)c4ccc(C#N)cc4)CC3)n[nH]c2=O)cc1 | 8.0% | 35.5µM* | i | -12.3%
Cc1cccc(-c2noc([C@@H]3C[C@@H](O)CN3Cc3ccccn3)n2)c1 | -24.9%[70.6 µM] | -27.5%[138 µM] | 50.1µM* | u
COCC(=O)N1CCC2(CC1)OC(=O)N(Cc1ccc(O)cc1)C2(C)c1ccccc1 (centres undefined) | 4.0%[70.6 µM] | u | i | i
FC(F)(F)c1cccc(Nc2cnc3ccc(N4CCOCC4)nn23)c1 | u | u | i | 89.1µM*
N#Cc1ccc(CN2CCC[C@H]2c2nc(-c3ccnc(N4CCOCC4)c3)no2)cc1 | u | -26.4%[138 µM] | i | u
CCOc1ccccc1-c1noc(-c2ncn3c2COC(c2ccc(OC)cc2)C3)n1 (centres undefined) | 5.0% | u | i | u
c1ccc2ncc(CN3CCC[C@H]3c3nc(-c4ccc(OC5CCCCC5)nc4)no3)cc2c1 | u | u | i | u
COCCn1c(=O)c(C(=O)N2CCN(c3ncccn3)CC2)nc2cccnc21 | x | -8.5% | x | i
COc1cccc(-c2nc(-c3c(C)noc3C)cc3c2cc(C)n3CCN(C)C)c1 | 3.0%[70.6 µM] | 10µM* | i | 44.7µM*
COc1ccc(C2Cn3cnc(C(=O)N4CCC(C(=O)Nc5ccc(F)c(F)c5)CC4)c3CO2)cc1 (centres undefined) | -12.0% | -4.9% | i | -2.4%
O=C(C1CCCN(Cc2cccc(-c3cccs3)c2)C1)N1CCC(c2ccccc2)CC1 (centres undefined) | x | 39.8µM* | x | 44.7µM*
Cc1ccc(NC(=O)N2CCC3(CC2)C(=O)N(CC(=O)N2CCCC2)CN3c2ccccc2)cc1 | -2.6% | u | 8.91µM* | u
Cc1ccc(-c2ccccc2CN2CCN([S+](=O)([O-])c3cccs3)CC2)cc1Cl | x | -24.1% | x | u
CN(Cc1ccc(F)cc1)S(=O)(=O)c1cccs1 | 6.5%[70.6 µM] | -26.7%[138 µM] | i | 79.4µM*
CCOC(=O)CN1Cc2ccccc2N(CC(O)COc2ccc(OC)cc2)CCC1=O (centres undefined) | x | -28.2% | x | u
CCc1cccc2c(C(CC(=O)N3CCc4ccccc4C3)c3cccc4c3OCO4)c[nH]c12 (centres undefined) | -9.6% | 17.8µM* | i | u
C#CCNC[C@@H]1C=C(C)[C@H](Cc2nnc(-c3ccccc3F)o2)C[C@H]1C(C)C | -1.9%[70.6 µM] | u | i | 70.8µM*
O=C(CC(c1ccccc1)c1ccccc1Cl)N(Cc1cccnc1)C1CC1 (centres undefined) | -26.3% | u | i | 35.5µM*
SMILES | hNpr1 antagonist | NIH3T3 tox | FLuc inh | HEK cytotox
CN1CC(C(=O)NCCCc2ccccc2)NC1=O (centres undefined) | x | -12.5%[138 µM] | x | 0.5%[172 µM]
CC1(COc2cccnc2)COc2ccc(C(=O)Nc3ccc4[nH]ccc4c3)cc2N1 (centres undefined) | -13.4%[70.6 µM] | 89.1µM* | 39.8µM* | u
COc1ccc(CN2C[C@H]3CN(Cc4c[nH]c5ccccc45)CCN3C2=O)cc1 | -4.9%[70.6 µM] | u | i | 100µM*
CCOc1ccccc1C(=O)Nc1cccc(-c2nnc3n2CCCC3)c1 | -1.6% | 39.8µM* | i | u
O=C(Nc1ccccc1)O[C@@H]1CO[C@H]2[C@@H]1OC[C@@H]2n1nnnc1SC1CCCC1 | u | -24.7%[174 µM] | i | u
O=c1n(-c2ccc(C(F)(F)F)cc2)nc2n1CCN(Cc1ccccn1)C2 | 4.5% | u | u | u
O=C(NC1CCCC1)N1CCC(C(=O)N2CCC(c3nc4ncccc4[nH]3)CC2)C1 (centres undefined) | x | -24.8% | x | -1.6%
CCS(=O)(=O)N1CCC2(CCC(=O)N(Cc3ccccc3)CC2)CC1 | -0.1% | -8.2% | i | -15.0%
Cc1nn2c(c1-c1ccccc1N1CCCC1)N(C(=O)c1ccc(F)cc1)CCC2 | -15.7%[70.6 µM] | u | i | 70.8µM*
O=C1NC(=NC2CCCCC2)C2(CCN(Cc3cccnc3)C2)N1c1cc(F)cc(F)c1 (centres undefined) | x | 35.5µM* | x | -11.0%
Cc1nn(-c2ccc(F)cc2)c(C)c1[C@@H]1C=C[C@@H](NS(=O)(=O)c2cccs2)C1 | -13.2%[70.6 µM] | u | i | u
CN(Cc1nnc(C(=O)N2CCC[C@@H]2c2cccc(F)c2)n1-c1ccccc1)c1ccccc1 | -3.4% | u | i | u
FC(F)(F)Oc1ccc(Nc2cnc3ccc(N4CCOCC4)nn23)cc1 | -4.8%[70.6 µM] | u | i | 50.1µM*
O=C(Nc1ccc2c(c1)OCCO2)N1c2ccccc2CC1c1nc(C2CC2)no1 (centres undefined) | -17.9% | -25.8% | 12.6µM* | u
O=C1CO[C@H]2CCN(Cc3ccncc3Cl)CC[C@@H]2N1c1ccccc1 | -5.9%[70.6 µM] | 79.4µM* | i | 44.7µM*
C[C@@H]1C(=O)O[C@H]2[C@H]1CC[C@@]1(C)Cc3sc(NC(=O)c4ccc(F)c(Cl)c4)nc3[C@@H](C)[C@H]21 | -15.6% | -23.8% | i | u
CNC(=O)c1cc(C2CC2)nc2onc(C3CCCN3C(=O)C3CCCC3)c12 (centres undefined) | x | u | x | i
Cc1nc(CCC(=O)NCc2ccc3[nH]c(-c4ccccc4F)c(C)c3c2)n[nH]1 | -1.1% | u | 15.8µM* | u
CNC(=O)C1CCN(Cc2ccccc2-c2ccccc2F)CC1 | x | u | x | -17.1%[172 µM]
COc1ccc(CC(=O)NC2CCN(c3cc(-c4ccc(Cl)cc4)[nH]n3)CC2)cc1 | u | u | i | u
Cc1noc(C2CC3(CCN(C(=O)c4nn(C)c5ccccc45)CC3)CN2C)n1 (centres undefined) | -2.8% | u | i | -6.9%
O=C1N2CCCC2CN1C1CCN(Cc2ccc(OC(F)(F)F)cc2)CC1 (centres undefined) | u | u | i | 39.8µM*
Cc1cccc(-n2cc(CN3CCCC(C)(O)C3)c(-c3cccc(F)c3)n2)c1 (centres undefined) | 5.7% | 89.1µM* | 17.8µM* | u
CCCCOc1ccc(-c2nc(C3CC(=O)N(C4CCCCC4)C3)no2)cc1 (centres undefined) | u | 31.6µM* | i | 44.7µM*
O=C(Nc1cc(-c2ccncc2)nn1-c1ccccc1)c1ccc(C(F)(F)F)cc1 | x | 31.6µM* | x | u

Screening data as filed in PubChem BioAssay.
